Assay [1] can be described thus: ATG_GLI_CIS: Attagene CIS-FACTORIAL HepG2 Assay for human Zinc Finger Protein GLI1 (AID 2282945). The following applies: HepG2, Attagene cis-factorial reporter mRNA, GLI element; actives raise or lower the signal. Summed up: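 Bidirectional curve fits relative to DMSO, using reporter mRNA levels from RT-PCR plus capillary electrophoresis. Cells were HepG2 transiently carrying cis-regulated reporter constructs, harvested 24 h after dosing.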

Assay [2] has as its target Bile acid receptor (Homo sapiens) (UniProt Q96RI1). Briefly: ATG_IR1_CIS: Attagene CIS-FACTORIAL HepG2 Assay for human Nuclear Receptor Subfamily 1 Group H Member 4 (NR1H4), IR1 submotif (AID 2282946). The following applies: IR1 reporter transcription, actives raise or lower the signal. Summed up:
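Cells (human HepG2) carry transiently transfected cis-promoter reporter transcription units. Compounds are incubated 24 h, total RNA is reverse-transcribed and amplified, and labelled fragments are resolved by capillary electrophoresis. Curves use DMSO as baseline.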

The nature of assay [3]: ATG_GRE_CIS: Attagene CIS-FACTORIAL HepG2 Assay for human Glucocorticoid Response Elements (GRE) (AID 2282947). The following applies: HepG2 GRE cis-reporter, Attagene multiplex mRNA; actives raise or lower the signal. Summed up:
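Transient MRTU transfection of human HepG2 liver cells; cis-regulated reporters report endogenous factors. 24 h dosing → RNA isolation → RT-PCR → 6-FAM primer extension → HpaI cut → CE fragment analysis. Bidirectional fit, DMSO negative control.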

Assay [4] is described as follows: ATG_ISRE_CIS: Attagene CIS-FACTORIAL HepG2 Assay for human Interferon Regulatory Factor 1 (IRF1) binding to an Interferon-Stimulated Response Element (ISRE) (AID 2282948). The following applies: HepG2 ISRE cis-reporter (Attagene), mRNA transcription readout; actives raise or lower the signal. Summed up:
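Quantitation relies on labelled RT-PCR fragments separated by capillary electrophoresis. Human HepG2 cells bearing cis-promoter reporter constructs were treated 24 h; DMSO served as baseline for bidirectional fitting.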

A short description of assay [5]: ATG_M_32_CIS: Attagene CIS-FACTORIAL HepG2 Assay for M32 Transcription Factor (Internal Marker) (AID 2282949).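 Also: background control marker of the multiplexed CIS panel rather than a real target.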 The following applies: HepG2 Attagene cis-factorial M32 reporter, mRNA; actives raise or lower the signal. Summed up:
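HepG2 cells transiently transfected with multiplexed cis-regulated reporter units, dosed 24 h. Reporter mRNA quantified by RT-PCR, 6-FAM labelling, HpaI digestion and capillary electrophoresis; bidirectional fit vs DMSO.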

The nature of assay [6]: ATG_M_06_CIS: Attagene CIS-FACTORIAL HepG2 Assay for M06 Transcription Factor (Internal Marker) (AID 2282950). The following applies: HepG2 Attagene CIS-FACTORIAL M06 internal marker reporter; actives raise or lower the signal. Summed up:
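Fluorescence-labelled RT-PCR products from cis-promoter reporter units, cut with HpaI and resolved by capillary electrophoresis, give the signal. Cells are human HepG2, dosed for 24 h. Serves as background control, fitted relative to DMSO.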

Assay [7] has as its target Hypoxia-inducible factor 1-alpha (Homo sapiens) (UniProt Q16665). Briefly: ATG_HIF1a_CIS: Attagene CIS-FACTORIAL HepG2 Assay for human Hypoxia Inducible Factor 1 (HIF1A) (AID 2282951). The following applies: HepG2 Attagene cis-factorial HIF1a reporter transcription; actives raise or lower the signal. Summed up:
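RT-PCR/capillary electrophoresis fluorescence readout of reporter transcripts from endogenous-TF-driven cis elements in transfected HepG2 cells, 24 h exposure; activity fitted in both directions against DMSO controls.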

Assay [8] concerns the target Hepatocyte nuclear factor 6 (Homo sapiens) (UniProt Q9UBC0). Briefly: ATG_HNF6_CIS: Attagene CIS-FACTORIAL HepG2 Assay for human Hepatocyte Nuclear Factor 6 (HNF6) (AID 2282952). To be noted: HepG2 Attagene cis-factorial HNF6 reporter transcription; actives raise or lower the signal. Summed up:
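Reporter mRNA induction or loss in HepG2 after 24 h exposure; transient cis-MRTU transfection; fragments quantified by capillary electrophoresis; bidirectional analysis, DMSO as negative control.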

The target of assay [9] is Heat shock factor protein 1 (Homo sapiens) (UniProt Q00613). Briefly: ATG_HSE_CIS: Attagene CIS-FACTORIAL HepG2 Assay for human Heat Shock Transcription Factor 1 (HSE) (AID 2282953). To be noted: HepG2 HSE cis-reporter, Attagene RNA transcription; actives raise or lower the signal. Summed up: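 After a 24 h incubation with test chemical, transfected HepG2 cells were harvested for RNA; reporter transcripts were measured by RT-PCR and capillary electrophoresis. Values reflect gain or loss of signal relative to DMSO.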
Sequence of Heat shock factor protein 1 (Homo sapiens) (Q00613 whole entry, looked up): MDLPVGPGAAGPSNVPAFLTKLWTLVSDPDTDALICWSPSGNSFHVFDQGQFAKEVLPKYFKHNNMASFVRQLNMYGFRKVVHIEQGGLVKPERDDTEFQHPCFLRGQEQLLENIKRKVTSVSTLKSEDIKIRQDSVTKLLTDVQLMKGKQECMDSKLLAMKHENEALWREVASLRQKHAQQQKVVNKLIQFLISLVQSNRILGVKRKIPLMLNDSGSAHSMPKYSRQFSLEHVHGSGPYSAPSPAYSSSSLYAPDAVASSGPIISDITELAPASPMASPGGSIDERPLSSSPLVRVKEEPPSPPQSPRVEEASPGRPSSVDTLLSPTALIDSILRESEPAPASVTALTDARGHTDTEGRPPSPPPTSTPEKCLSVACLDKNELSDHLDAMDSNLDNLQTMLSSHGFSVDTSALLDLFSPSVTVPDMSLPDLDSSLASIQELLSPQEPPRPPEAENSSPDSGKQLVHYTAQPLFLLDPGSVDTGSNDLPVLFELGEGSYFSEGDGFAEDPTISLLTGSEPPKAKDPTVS

Assay [10] is described as follows: ATG_MRE_CIS: Attagene CIS-FACTORIAL HepG2 Assay for human Metal Responsive Element (MRE) (AID 2282954). The following applies: HepG2 MRE cis-reporter transcription, Attagene multiplex; actives raise or lower the signal. Summed up: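 Transient MRTU transfection of HepG2 (FuGene 6); 24 h dosing; total RNA → oligo(dT) RT, PCR, 6-FAM primer extension, HpaI cut, CE. Bidirectional fit vs DMSO.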

The source made the active and inactive calls. The calls were made as follows: active = hit-call score of the fitted dose curve at least 0.9, where 1 is the maximum; inactive = score below 0.9.

Sequence of Hepatocyte nuclear factor 6 (Homo sapiens) (Q9UBC0 whole entry, looked up, the tested form may be a part): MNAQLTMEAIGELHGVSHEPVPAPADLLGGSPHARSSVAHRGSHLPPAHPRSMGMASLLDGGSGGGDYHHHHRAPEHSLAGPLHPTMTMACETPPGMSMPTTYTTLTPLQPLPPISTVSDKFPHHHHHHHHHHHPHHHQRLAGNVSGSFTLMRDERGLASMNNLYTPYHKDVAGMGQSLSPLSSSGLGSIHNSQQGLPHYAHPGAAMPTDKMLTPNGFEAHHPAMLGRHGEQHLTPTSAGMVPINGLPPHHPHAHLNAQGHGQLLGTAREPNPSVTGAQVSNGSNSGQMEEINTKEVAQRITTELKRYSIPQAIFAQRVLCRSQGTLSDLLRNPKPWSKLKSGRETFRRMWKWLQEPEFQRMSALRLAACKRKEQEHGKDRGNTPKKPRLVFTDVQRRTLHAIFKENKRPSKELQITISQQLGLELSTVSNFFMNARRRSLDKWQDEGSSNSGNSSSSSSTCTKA
Sequence of Hypoxia-inducible factor 1-alpha (Homo sapiens) (Q16665 whole entry, looked up): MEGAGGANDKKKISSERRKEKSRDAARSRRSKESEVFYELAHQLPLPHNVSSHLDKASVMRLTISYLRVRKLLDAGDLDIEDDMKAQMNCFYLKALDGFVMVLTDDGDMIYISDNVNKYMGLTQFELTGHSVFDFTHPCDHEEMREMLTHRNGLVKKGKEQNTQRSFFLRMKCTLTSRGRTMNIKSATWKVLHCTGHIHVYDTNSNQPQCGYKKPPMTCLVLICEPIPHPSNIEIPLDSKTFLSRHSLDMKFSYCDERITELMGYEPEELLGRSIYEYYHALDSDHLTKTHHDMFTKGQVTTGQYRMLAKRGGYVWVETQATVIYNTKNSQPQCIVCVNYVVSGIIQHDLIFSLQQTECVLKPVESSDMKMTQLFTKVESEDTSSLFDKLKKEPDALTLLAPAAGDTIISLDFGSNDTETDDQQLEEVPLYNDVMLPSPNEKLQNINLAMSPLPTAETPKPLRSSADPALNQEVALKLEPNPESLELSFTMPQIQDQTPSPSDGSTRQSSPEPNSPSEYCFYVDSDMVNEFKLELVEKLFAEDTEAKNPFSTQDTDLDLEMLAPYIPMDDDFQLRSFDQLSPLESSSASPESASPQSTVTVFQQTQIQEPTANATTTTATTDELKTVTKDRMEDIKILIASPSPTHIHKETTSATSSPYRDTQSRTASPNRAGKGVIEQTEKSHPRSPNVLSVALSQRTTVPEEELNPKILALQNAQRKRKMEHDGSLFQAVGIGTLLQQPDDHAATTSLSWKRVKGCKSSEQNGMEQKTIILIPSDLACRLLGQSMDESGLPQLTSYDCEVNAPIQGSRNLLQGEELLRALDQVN
Sequence of Bile acid receptor (Homo sapiens) (Q96RI1 whole entry, looked up, the tested form may be a part): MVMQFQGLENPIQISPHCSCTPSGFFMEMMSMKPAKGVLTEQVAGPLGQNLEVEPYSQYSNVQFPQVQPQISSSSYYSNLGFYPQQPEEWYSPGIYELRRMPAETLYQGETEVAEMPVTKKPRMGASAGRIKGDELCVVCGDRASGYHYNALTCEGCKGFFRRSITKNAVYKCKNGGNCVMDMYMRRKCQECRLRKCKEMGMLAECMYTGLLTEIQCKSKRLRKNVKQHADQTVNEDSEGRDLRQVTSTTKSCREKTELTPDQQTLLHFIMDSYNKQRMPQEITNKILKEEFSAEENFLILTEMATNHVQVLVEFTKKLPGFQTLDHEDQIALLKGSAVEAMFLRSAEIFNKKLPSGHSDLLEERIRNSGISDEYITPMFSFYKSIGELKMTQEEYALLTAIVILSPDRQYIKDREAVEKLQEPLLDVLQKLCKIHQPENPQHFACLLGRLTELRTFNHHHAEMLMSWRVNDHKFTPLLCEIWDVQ

On to `O=C(O)C(F)(F)C(F)(F)C(=O)O`, for which the call in assay [1], in assay [2], in assay [3], in assay [4], in assay [5] and in assay [6] was inactive. In addition, the outcome in [7], in [8], in assay [9] and in [10] was inactive.
Take `O=C(O)C(F)(F)OC(F)(F)C(F)(F)OC(F)(F)F`: the compound was called inactive in assay [1], in assay [2], in [3], in assay [4], in [5] and in [6]. Further, the call in assay [7], in [8], in assay [9] and in [10] was inactive.
As a reminder, the AC50 is the midpoint of the concentration-response curve, whichever way the signal moves. Take `ClC1=C(Cl)C2(Cl)C3C(Cl)C(Cl)CC3C1(Cl)C2(Cl)Cl` (centres undefined): the outcome in assay [1], in [3], in assay [4], in assay [5], in [6] and in assay [7] was inactive. The compound was classed as inactive in assay [8]. The values for the AC50 in assay [2], in assay [9] and in assay [10] were 17.1 µM (active), 50 µM (active) and 41.2 µM (active), respectively.
On to `CC(C)(C)OOC(C)(C)C`, for which the compound was called inactive in assay [1], in assay [2], in [3], in assay [4], in assay [5] and in assay [6]. For the same compound, the outcome in [7], in assay [8], in assay [9] and in assay [10] was inactive.
Regarding `CC(C)Nc1ccc(Nc2ccccc2)cc1`, the call in assay [1], in [2], in [3], in assay [5], in assay [6] and in assay [7] was inactive. Besides, the call in [8] and in [10] was inactive. In addition, the AC50 in assay [4] was 43.2 µM (active); in assay [9], 49.6 µM (active).
With `CCNc1nc(Cl)nc(NC(C)(C)C)n1`, the call in [1], in [2], in assay [3], in assay [4], in assay [5] and in assay [6] was inactive. The call in assay [7], in assay [8], in assay [9] and in assay [10] was inactive.
With `ClC(Cl)(Cl)c1ccccc1`, the outcome in assay [1], in assay [2], in assay [3], in [4], in [5] and in [6] was inactive. Further, the compound was classed as inactive in assay [7], in [8], in assay [9] and in assay [10].
Consider `COP(N)(=S)OC`, for which the compound was called inactive in assay [1], in [2], in assay [3], in assay [4], in assay [5] and in assay [6]. The outcome in assay [7], in assay [8], in assay [9] and in [10] was inactive.
Consider `CCOP(=S)(OCC)SCSc1ccc(Cl)cc1`, for which the outcome in [1], in assay [2], in assay [3], in assay [4], in assay [5] and in assay [6] was inactive. Further, the compound was classed as inactive in assay [7], in assay [8], in assay [9] and in assay [10].
As to `O=[N+]([O-])c1cc(Cl)ccc1Cl`, the compound was called inactive in assay [1], in [2], in assay [3], in assay [4], in assay [5] and in [6]. Further, the compound was called inactive in assay [7], in assay [8], in assay [9] and in [10].
As for `c1ccc2c(c1)sc1ccccc12`, the outcome in [1], in [2], in assay [3], in assay [4], in assay [5] and in assay [6] was inactive. Also, the compound was called inactive in assay [7], in [8], in assay [9] and in assay [10].
Consider `CCCCC(CC)COC(=O)c1c(Br)c(Br)c(Br)c(Br)c1C(=O)OCC(CC)CCCC` (centres undefined), for which the call in [1], in [2], in assay [3], in [4], in assay [5] and in [6] was inactive. Besides, the compound was classed as inactive in [7], in [8], in [9] and in assay [10].
For `CCCCC(CC)COP(=O)(Oc1ccccc1)Oc1ccccc1` (centres undefined), the AC50 in assay [1] is 100 µM (active); in assay [2], 25.6 µM (active); in assay [7], 100 µM (active); in assay [9], 72 µM (active); in assay [10], 50.1 µM (active). Besides, the compound was classed as inactive in [3], in assay [4], in assay [5], in [6] and in [8].
As to `ClC(Cl)=C(c1ccc(Cl)cc1)c1ccccc1Cl`, the call in assay [1], in assay [4], in assay [5], in assay [6], in assay [7] and in assay [8] was inactive. Also, the AC50 in assay [2] is 43.7 µM (active); in assay [3], 124 µM (active); in [9], 41.7 µM (active); in [10], 100 µM (active).
As for `Oc1ccc(I)cc1`, the result in [1], in assay [2], in assay [3], in assay [4], in [5] and in assay [6] was inactive. Besides, the compound was called inactive in [7], in assay [8], in assay [9] and in assay [10].
For the compound `CC(Cl)CN(C)C` (centres undefined), the call in assay [1], in assay [2], in assay [3], in assay [4], in [5] and in [6] was inactive. Besides, the outcome in assay [7], in [8] and in [10] was inactive.
`CCOP(=S)(OCC)SCS(=O)(=O)CC`: the outcome in assay [1], in [2], in [3], in [4], in assay [5] and in [6] was inactive. Further, the compound was called inactive in assay [8], in assay [9] and in assay [10].
For the compound `Cc1ccc(C(=O)Cl)cc1`, the outcome in assay [1], in assay [2], in assay [3], in [4], in assay [5] and in [6] was inactive. Also, the compound was called inactive in assay [7], in assay [8] and in assay [10].
Consider `O=C(O)C(F)(OC(F)(F)C(F)(F)C(F)(F)F)C(F)(F)F` (centres undefined), for which the compound was classed as inactive in [1], in assay [2], in [3], in assay [4], in [5] and in [6]. The call in assay [8], in assay [9] and in assay [10] was inactive.
In the case of `CC(=O)CCc1ccc2c(c1)OCO2`, the compound was classed as inactive in [1], in assay [2], in assay [3], in [4], in assay [5] and in assay [6]. Besides, the result in assay [8], in assay [9] and in assay [10] was inactive.
As to `C=CC(=O)OCC(CC)(COC(=O)C=C)COC(=O)C=C`, the compound was classed as inactive in assay [1], in [3], in assay [5], in assay [6], in [8] and in assay [9]. For the same compound, the half-maximal activity concentration (AC50) was 8.23 µM (active) in assay [2], 42.4 µM (active) in assay [4] and 9.05 µM (active) in assay [10].
For the compound `Cc1cc(C)c(C(=O)P(=O)(c2ccccc2)c2ccccc2)c(C)c1`, the AC50 is 60 µM (active) in [1]; 12.8 µM (active) in assay [2]; 57.7 µM (active) in assay [3]; 53.1 µM (active) in [5]; 60.7 µM (active) in assay [6]; 50.7 µM (active) in [8]. The concentration at half-maximal activity (AC50) was 62.5 µM (active) in [9] and 17.9 µM (active) in [10]. Also, the outcome in assay [4] was inactive.
`NNC(N)=S`: the compound was called inactive in assay [1], in assay [2], in assay [3], in assay [4], in [5] and in [6]. Moreover, the outcome in [7], in [8] and in assay [10] was inactive.
With `O=C(O)C(F)(F)OC(F)(F)C(F)(F)OC(F)(F)C(=O)O`, the result in assay [1], in [2], in [3], in [4], in assay [5] and in assay [6] was inactive. Further, the call in assay [8], in assay [9] and in assay [10] was inactive.
For the compound `COP(=O)(CCC(=O)NCO)OC`, the compound was called inactive in assay [1], in assay [2], in assay [3], in assay [4], in [5] and in assay [6]. Further, the outcome in [7], in [8] and in assay [10] was inactive.
`O=S(=O)(c1ccc(O)cc1)c1ccc(O)cc1`: the result in [1], in assay [2], in assay [3], in [4], in [5] and in assay [6] was inactive. Besides, the call in [7], in assay [8] and in [10] was inactive.

The record behind these values is PubChem BioAssay (EPA / NIEHS).
